In the supplement of paper PMC10849652:
Targets with a hit are over-represented here; the source holds about 7,900 in all. About 0.6% of all pairs of compound and target were hits.

compound: Cc1ccc(NC(=O)c2ccc(CN3CC[C@H](N(C)C)C3)c(C(F)(F)F)c2)cc1Nc1nccc(-c2cncnc2)n1 [bafetinib]; experiment: log2 fold change, soluble protein after heating vs DMSO (PISA); higher = thermal stabilisation; K562 cells, 10 uM, 30 min; active = over 0.2 and 3.5 SD of the protein, either way, in both replicates (recomputed)
In short: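 Thermal stability values are relative to control samples and come from duplicates. They are expressed as log2 fold changes. For measurement, K562 cells (2×10^6 cells/mL) received 10 μM compound for 30 min, and aliquots were heated for 3 min over 48°C-58°C, pooled, and extracted at 4°C in PBS with 0.5% NP-40. Soluble protein, the supernatant after 21,000xg for 90 min, was quantified by TMTpro 16plex LC-MS/MS with equalised channel sums.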

UniProt Q8IUR7, sequence (Q8IUR7 whole entry, looked up): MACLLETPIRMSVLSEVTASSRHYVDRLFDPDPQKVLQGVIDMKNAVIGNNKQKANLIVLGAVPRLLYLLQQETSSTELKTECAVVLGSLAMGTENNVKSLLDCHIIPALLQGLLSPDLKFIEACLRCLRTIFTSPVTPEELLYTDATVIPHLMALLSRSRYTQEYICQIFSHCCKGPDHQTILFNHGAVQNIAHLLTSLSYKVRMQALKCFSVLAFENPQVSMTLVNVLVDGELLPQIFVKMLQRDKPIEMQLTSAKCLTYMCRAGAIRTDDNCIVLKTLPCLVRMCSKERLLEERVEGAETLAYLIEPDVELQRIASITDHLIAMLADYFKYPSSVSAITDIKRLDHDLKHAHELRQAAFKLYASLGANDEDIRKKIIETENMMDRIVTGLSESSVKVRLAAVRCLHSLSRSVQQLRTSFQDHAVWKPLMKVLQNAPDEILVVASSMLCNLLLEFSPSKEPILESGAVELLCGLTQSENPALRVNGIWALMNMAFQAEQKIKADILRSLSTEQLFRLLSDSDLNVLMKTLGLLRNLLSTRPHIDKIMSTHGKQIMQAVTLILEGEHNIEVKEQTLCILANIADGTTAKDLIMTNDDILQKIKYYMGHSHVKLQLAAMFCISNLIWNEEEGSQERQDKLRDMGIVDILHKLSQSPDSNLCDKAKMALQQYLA
UniProt Q9NRZ7, sequence (Q9NRZ7 whole entry, looked up): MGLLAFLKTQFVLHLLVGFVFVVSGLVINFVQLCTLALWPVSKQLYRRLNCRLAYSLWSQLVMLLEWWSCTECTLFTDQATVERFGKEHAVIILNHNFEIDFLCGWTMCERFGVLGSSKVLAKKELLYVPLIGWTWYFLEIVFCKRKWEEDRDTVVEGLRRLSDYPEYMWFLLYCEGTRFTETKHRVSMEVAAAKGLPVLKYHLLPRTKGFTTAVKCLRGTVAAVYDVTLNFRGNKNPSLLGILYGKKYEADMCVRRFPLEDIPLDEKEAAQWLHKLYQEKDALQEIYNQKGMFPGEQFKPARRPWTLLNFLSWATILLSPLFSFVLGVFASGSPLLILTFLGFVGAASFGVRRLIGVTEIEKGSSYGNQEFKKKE
UniProt Q9NUQ2, sequence (Q9NUQ2 whole entry, looked up): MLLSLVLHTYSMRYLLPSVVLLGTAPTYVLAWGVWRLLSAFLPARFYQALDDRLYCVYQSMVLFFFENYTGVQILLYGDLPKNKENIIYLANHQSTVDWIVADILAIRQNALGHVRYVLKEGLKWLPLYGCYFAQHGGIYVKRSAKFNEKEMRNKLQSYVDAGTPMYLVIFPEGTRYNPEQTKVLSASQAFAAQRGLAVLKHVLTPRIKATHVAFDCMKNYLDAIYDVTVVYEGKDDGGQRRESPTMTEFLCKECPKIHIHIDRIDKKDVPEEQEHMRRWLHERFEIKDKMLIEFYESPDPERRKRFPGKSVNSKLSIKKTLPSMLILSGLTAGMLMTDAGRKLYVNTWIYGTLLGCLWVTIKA
UniProt O95870, sequence (O95870 whole entry, looked up): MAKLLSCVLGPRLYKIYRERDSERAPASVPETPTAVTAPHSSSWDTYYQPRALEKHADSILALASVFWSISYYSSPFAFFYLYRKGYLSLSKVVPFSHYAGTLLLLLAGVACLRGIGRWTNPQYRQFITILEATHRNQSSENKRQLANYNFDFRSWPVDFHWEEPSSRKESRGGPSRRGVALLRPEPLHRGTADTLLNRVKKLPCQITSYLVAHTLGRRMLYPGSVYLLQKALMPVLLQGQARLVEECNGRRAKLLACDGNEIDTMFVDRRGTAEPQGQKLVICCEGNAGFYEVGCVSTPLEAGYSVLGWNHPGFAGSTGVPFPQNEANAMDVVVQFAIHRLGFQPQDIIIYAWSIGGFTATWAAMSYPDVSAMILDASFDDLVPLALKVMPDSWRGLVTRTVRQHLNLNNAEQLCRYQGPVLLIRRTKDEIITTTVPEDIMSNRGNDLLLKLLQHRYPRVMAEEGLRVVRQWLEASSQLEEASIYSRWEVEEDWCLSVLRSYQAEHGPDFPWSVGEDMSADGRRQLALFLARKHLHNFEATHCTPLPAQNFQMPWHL
UniProt P56385, sequence (P56385 whole entry, looked up): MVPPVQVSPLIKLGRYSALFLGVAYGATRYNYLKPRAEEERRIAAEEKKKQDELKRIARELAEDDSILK
UniProt Q9UKV5, sequence (Q9UKV5 whole entry, looked up): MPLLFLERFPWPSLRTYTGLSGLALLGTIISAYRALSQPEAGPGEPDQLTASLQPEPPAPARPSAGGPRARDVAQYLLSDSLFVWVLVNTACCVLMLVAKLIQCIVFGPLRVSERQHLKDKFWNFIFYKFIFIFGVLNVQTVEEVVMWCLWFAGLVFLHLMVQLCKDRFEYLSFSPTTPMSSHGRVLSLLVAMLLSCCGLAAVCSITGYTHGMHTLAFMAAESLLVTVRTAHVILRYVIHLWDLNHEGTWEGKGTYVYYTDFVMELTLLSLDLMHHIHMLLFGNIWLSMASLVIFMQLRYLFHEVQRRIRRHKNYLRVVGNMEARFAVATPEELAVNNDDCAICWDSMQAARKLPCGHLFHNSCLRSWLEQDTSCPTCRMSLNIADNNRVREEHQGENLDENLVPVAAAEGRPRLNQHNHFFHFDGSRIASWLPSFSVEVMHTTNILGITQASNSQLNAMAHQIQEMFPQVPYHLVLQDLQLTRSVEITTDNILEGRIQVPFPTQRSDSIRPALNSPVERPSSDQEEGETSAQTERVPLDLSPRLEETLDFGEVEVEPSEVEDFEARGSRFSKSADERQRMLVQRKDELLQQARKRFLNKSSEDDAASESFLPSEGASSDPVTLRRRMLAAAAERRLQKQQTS
UniProt P31751, sequence (P31751 whole entry, looked up): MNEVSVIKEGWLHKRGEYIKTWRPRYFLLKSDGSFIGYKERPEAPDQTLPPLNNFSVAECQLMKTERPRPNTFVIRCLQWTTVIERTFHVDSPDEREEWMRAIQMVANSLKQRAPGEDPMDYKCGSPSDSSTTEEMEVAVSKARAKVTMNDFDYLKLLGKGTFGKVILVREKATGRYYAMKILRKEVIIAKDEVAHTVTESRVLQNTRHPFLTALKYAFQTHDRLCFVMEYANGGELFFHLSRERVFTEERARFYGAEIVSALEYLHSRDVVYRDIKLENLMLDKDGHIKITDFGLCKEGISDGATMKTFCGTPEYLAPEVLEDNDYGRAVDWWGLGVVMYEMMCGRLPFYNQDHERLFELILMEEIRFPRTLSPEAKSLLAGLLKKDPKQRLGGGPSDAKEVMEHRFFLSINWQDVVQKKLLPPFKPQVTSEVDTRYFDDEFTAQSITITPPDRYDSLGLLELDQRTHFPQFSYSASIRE
UniProt P49189, sequence (P49189 whole entry, looked up): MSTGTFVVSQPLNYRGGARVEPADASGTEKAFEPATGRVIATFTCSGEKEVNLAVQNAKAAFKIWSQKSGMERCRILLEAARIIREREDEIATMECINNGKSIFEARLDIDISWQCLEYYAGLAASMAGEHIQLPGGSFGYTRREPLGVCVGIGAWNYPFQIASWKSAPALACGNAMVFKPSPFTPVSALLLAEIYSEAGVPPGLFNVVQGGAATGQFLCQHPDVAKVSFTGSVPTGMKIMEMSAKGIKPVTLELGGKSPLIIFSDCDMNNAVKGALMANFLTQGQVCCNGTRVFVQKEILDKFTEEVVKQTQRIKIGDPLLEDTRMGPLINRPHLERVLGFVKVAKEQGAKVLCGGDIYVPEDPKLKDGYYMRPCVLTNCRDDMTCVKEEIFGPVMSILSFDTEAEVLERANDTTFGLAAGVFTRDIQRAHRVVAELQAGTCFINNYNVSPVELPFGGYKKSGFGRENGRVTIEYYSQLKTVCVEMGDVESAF
UniProt P54707, sequence (P54707 whole entry, looked up): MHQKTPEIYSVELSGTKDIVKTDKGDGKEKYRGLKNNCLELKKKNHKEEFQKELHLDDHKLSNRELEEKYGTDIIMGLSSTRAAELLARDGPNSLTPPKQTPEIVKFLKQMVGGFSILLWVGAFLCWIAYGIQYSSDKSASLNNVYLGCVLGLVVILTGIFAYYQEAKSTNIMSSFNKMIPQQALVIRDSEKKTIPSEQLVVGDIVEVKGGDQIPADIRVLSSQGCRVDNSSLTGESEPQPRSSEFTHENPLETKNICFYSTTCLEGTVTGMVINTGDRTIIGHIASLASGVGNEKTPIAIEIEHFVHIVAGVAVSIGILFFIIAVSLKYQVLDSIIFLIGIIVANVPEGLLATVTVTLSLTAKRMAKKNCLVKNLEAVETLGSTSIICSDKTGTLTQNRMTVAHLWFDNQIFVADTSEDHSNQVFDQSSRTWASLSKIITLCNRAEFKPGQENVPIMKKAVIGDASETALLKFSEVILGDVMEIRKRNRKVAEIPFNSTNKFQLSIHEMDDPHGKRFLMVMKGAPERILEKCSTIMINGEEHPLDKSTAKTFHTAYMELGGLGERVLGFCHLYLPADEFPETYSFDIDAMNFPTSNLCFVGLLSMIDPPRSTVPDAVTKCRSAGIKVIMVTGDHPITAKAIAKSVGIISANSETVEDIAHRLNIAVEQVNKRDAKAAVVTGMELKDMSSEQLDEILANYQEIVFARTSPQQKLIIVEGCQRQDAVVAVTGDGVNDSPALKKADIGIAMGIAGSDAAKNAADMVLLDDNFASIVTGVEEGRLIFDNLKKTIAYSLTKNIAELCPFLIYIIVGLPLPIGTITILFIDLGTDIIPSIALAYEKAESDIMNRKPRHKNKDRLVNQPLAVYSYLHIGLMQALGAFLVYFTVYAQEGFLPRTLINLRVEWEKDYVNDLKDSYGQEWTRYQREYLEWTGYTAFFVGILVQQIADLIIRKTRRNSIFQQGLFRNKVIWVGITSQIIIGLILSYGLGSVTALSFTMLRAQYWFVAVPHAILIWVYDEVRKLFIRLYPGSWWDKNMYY
UniProt Q9Y3D8, sequence (Q9Y3D8 whole entry, looked up): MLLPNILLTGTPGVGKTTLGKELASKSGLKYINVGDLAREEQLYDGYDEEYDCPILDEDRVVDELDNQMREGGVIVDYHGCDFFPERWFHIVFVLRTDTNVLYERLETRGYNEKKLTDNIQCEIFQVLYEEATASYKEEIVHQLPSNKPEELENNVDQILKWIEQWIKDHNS

log2 fold change, inactive:
BZW2 (UniProt Q9Y6E2) -0.021
ALDH6A1 (UniProt Q02252) -0.045
ATAD3B (UniProt Q5T9A4) -0.014
ASNS (UniProt P08243) -0.055
ALG11 (UniProt Q2TAA5) -0.078
AGPAT5 (UniProt Q9NUQ2) -0.133
ALDH9A1 isoform 3 (UniProt P49189) -0.003
ARL2BP (UniProt Q9Y2Y0) 0.001
ASH2L (UniProt Q9UBL3) 0
ACO2 (UniProt Q99798) 0.021
APOB (UniProt P04114) -0.316
AMFR (UniProt Q9UKV5) -0.095
AKT2 (UniProt P31751) 0.021
BCAP29 isoform 2 (UniProt Q9UHQ4) -0.159
ADD3 (UniProt Q9UEY8) 0.008
ATP6V0A1 isoform 3 (UniProt Q93050) -0.12
BCCIP isoform 2 (UniProt Q9P287) 0.014
BRD4 (UniProt O60885) 0.067
ATL2 (UniProt Q8NHH9) 0.026
BRIX1 (UniProt Q8TDN6) 0.386
ACBD6 (UniProt Q9BR61) -0.058
ABCB6 (UniProt Q9NP58) -0.035
ATG4B isoform 2 (UniProt Q9Y4P1) 0.004
ALDH18A1 (UniProt P54886) -0.206
AGPAT3 isoform 3 (UniProt Q9NRZ7) -0.057
ANKZF1 (UniProt Q9H8Y5) 0.104
AK6 (UniProt Q9Y3D8) 0.021
AP2S1 (UniProt P53680) 0.023
ACADVL isoform 3 (UniProt P49748) -0.093
ATP5ME (UniProt P56385) -0.071
B4GALT1 (UniProt P15291) -0.062
ALKBH5 (UniProt Q6P6C2) 0.038
ATP12A isoform 2 (UniProt P54707) 0.026
ABHD16A (UniProt O95870) 0.132
BAP1 (UniProt Q92560) 0.252
ARMC8 (UniProt Q8IUR7) 0.021
